An excerpt weighted towards active compounds, which were near 11% of everything screened.
Pf growth 96h = P. falciparum growth inhibition at 96 hour, primary screen for plastid delayed-death inhibitors. P. falciparum luciferase reporter growth, 96 h. Potency, µM (top dose mostly 28.7 µM), usual class: inhibitors. actives 6.9% (n = 320,000)
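Infected RBCs, 2% Hct / 0.05% parasitemia final; luciferase-reporter P. falciparum; cpd 96 h, 37 C, 5% CO2; luciferase detection reagent; luminescence.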
AMA1-RON2 inh = inhibitors of Plasmodium falciparum AMA1-RON2 interaction; AID 720542; actives 0.2% (n = 360,000); AlphaScreen AMA1-biotinylated RON2 peptide binding; Potency, µM (top dose mostly 58.2 µM), usual class: inhibitors; further: nearly all actives have a fitted effect of over 45% in size
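AMA1 (3D7) with his tag at 25 nM final met compounds first, then biotinylated RON2 peptide at 25 nM; detection used donor plus acceptor beads, 10 µg/mL apiece, read by AlphaScreen after 30 min at room temperature.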
HCV inh = blocks hepatitis C virus. actives 3.4% (n = 340,000). Potency, µM (highest dose often 41.8 µM), usual class: inhibitors. AID 651820. Huh7.5.1 HCVcc-Cre infection, luciferase reporter, 44 h
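Infectious HCV cell culture screen: compound-treated cells (1,000/well, pre-plated 4 h) are infected with HCVcc-Cre at roughly 0.5 moi and grown 44 h. Infection is quantified by luciferase signal after 15 min substrate incubation at room temperature.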
Pf growth 48h = P. falciparum growth inhibition at 48 hours (one generation). Potency, µM (highest dose often 28.7 µM), most hits filed as inhibitors. actives 5.9% (n = 310,000). P. falciparum luciferase growth in erythrocytes, 48 h
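Luciferase-expressing parasites in RBCs, 2% Hct / 0.1% parasitemia final; RPMI 1640 + 0.5% Albumax; 37 C, 5% CO2, one generation; luminescence read-out, lower signal = inhibition.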
A number is an active result; – = inactive; ? = inconclusive; · = not tested or not shown; [ ] = another dose, or the depositor's remark. The call rests on the fitted dose curve; in most records, active means well fitted curve in the direction sought with a large enough effect; inconclusive means small, poorly fitted or top-dose-only effect, or another doubt; inactive means no such curve, though single readings can be large; an effect the other way counts as inactive or inconclusive.

SMILES	Pf growth 96h	AMA1-RON2 inh	HCV inh	Pf growth 48h
CCC(C)(C)c1ccc(OCCCC[n+]2ccccc2)c(C(C)(C)CC)c1	–	–	?	2.1µM
Cc1cnc(C(=O)NNC(=O)c2ccc(Br)cc2)cn1	?	–	?	11.7µM
CCOC(=O)C1CCC2(CC1)C(C#N)=C(N)Oc1n[nH]c(C)c12 (stereo unspecified)	–	–	–	?
Cc1ccccc1CNC(=O)c1[nH]c(C(F)(F)F)nc1-c1ccccc1	·	–	·	·
CCN(CC)CCCN(Cc1cc2cc3c(cc2[nH]c1=O)OCO3)C(=S)Nc1ccc(OC)cc1	–	–	–	?
CC1CCN(CC(=O)NCc2ccccc2)CC1	·	–	–	–
COc1ccccc1CNC(=O)COc1cc2c(c3oc(=O)cc(C)c13)CCC(C)(C)O2	3.7µM	–	3.5µM	?
CCOC(=O)C(CC)Sc1ncnc2nc[nH]c12 (stereo unspecified)	10µM	–	–	–
O=C(O)c1ccc(-c2sc(Nc3ccccc3)n[n+]2-c2ccc(F)cc2)cc1	–	–	–	–
CCCOc1cccc(-c2cc(-c3n[nH]c(=S)n3CC)c3ccccc3n2)c1	3.7µM	–	?	10.4µM
O=[N+]([O-])c1cccc(S(=O)(=O)NCCCn2ccnc2)c1	–	–	–	–
COc1ccc(S(=O)(=O)N2CN(Cc3ccco3)c3nc4ccccc4nc32)cc1	–	–	–	12µM
NC(Cc1ccccc1)c1csc(Nc2nccc(C(F)(F)F)n2)n1 (stereo unspecified)	·	–	·	·
CCc1cc(C)cc(OCCNC(=O)c2cncc(Br)c2)c1	?	–	10µM	·
COc1ccc(-c2csc(NC(C)c3nc4cc(C(F)(F)F)ccc4n3CCOCCO)n2)cc1 (stereo unspecified)	·	–	8.91µM	·
COc1ccc(NS(=O)(=O)N2CCOCC2)cc1	?	–	–	?
O=C(OCC(=O)N(C1CCCCC1)C1CCCCC1)c1ccccc1O	?	–	–	?
O=C1c2ccccc2CCCC12N=NCC2c1cccc2ccccc12 (stereo unspecified)	1.9µM	–	2.8µM	2.6µM
CCc1ccc(N(CC(=O)NC(C)C)C(=O)CCC(=O)Nc2ccccn2)cc1	?	–	–	–
c1ccc(Oc2cnc3ccccc3n2)cc1	–	–	–	–
CN(CCC1CCCCO1)C(=O)CCc1nnc(C2CCCCC2)o1 (stereo unspecified)	?	–	–	–
C[C@@H]1CN([C@@H](C)CO)C(=O)CCCn2nncc2CO[C@H]1CN(C)Cc1cccc2c1OCCCO2	·	–	·	·
O=C(c1ccccc1)N1CCN(S(=O)(=O)c2ccccc2)CC1	–	–	–	?
COc1cc(C)ccc1S(=O)(=O)n1nc(C)cc1C	–	–	–	–
Cc1cccc(C)c1N1CCN(C(=O)N2CCCCC2)CC1	–	–	–	?
SMILES	Pf growth 96h	AMA1-RON2 inh	HCV inh	Pf growth 48h
CO/N=C/c1ccc(N2CCN(C(=O)c3ccc(F)cc3)CC2)c([N+](=O)[O-])c1	?	–	14.1µM	?
COc1cc(CNn2nnnc2N)cc(Br)c1OCC(=O)NC(C)(C)C	–	–	–	?
COc1ccc(/C=C2\SC(=S)N(CCCC(=O)Nc3ccc(C(=O)O)cc3)C2=O)cc1OC	?	–	–	12µM
COc1cccc(CNC(=O)COc2cc3c(c4oc(=O)cc(C)c24)CCC(C)(C)O3)c1	13µM	–	1.4µM	9.3µM
COC(=O)N1CCc2c(sc(NC(=O)C3COc4ccccc4O3)c2C(N)=O)C1 (stereo unspecified)	?	–	–	15µM
Cc1ccc(NC(=O)CSc2nnc(-c3ccoc3C)n2CCCN(C)C)cc1Cl	–	–	–	–
COc1ccc(OC)c(Nc2nc(-c3sc(N)nc3C)cs2)c1	·	–	?	15µM
COc1cc(Cl)c(CN2CCCC(CO)(Cc3cccc(Cl)c3)C2)cc1OC (stereo unspecified)	?	–	?	?
C=CCOc1c(Br)cc(CNc2nccs2)cc1OC	0.37µM	–	?	?
CCCCCCN(C(=O)CCCCCN1C(=O)NC(c2ccccc2)C(C(=O)OCc2ccccc2)=C1C)C(C(=O)NCCCC)c1ccc(OCC(=O)OC)c(C(=O)OC)c1 (stereo unspecified)	3.3µM	·	·	2.1µM
CCOc1ccc(NC(=O)C2CC(=O)N(c3ccccc3F)C2)cc1 (stereo unspecified)	–	–	–	–
Cc1cc(=O)oc2c3c(cc(OCC(=O)NCc4cccnc4)c12)OC(C)(C)CC3	?	–	?	?
Cc1ccccc1/C=C/c1cccc[n+]1C	?	–	6.31µM	4.65µM
